Reference: paper PMC5540273 (PLoS ONE, 2017)

What was measured:
Settings in all cases: concentration: 1 μM, replicates: in singlicate; n = 1
DDR2 = tested on: DDR2
DLK = tested on: T1, DLK
T1 construct: gene MAP3K12

DMPK2 = tested on: T2, DMPK2
T2 construct: gene CDC42BPG

DMPK = tested on: DMPK
DRAK1 = tested on: T3, DRAK1
T3 construct: gene STK17A

DRAK2 = tested on: T4, DRAK2
T4 construct: gene STK17B

DYRK1A = tested on: DYRK1A
DYRK1B = tested on: DYRK1B
DYRK2 = tested on: DYRK2
EGFR = tested on: EGFR
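Note: KINOMEscan kinase panel screen.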

SMILES	%Inh (DDR2) [%]	%Inh (DLK) [%]	%Inh (DMPK2) [%]	%Inh (DMPK) [%]	%Inh (DRAK1) [%]	%Inh (DRAK2) [%]	%Inh (DYRK1A) [%]	%Inh (DYRK1B) [%]	%Inh (DYRK2) [%]	%Inh (EGFR) [%]
Clc1ccc(-c2cc(-c3c[nH]nc3-c3ccccn3)ccn2)cc1 [GW681251]	7	92.9	0	0	0	0	11	0	0	24
COc1ccc(Nc2nccc(N3CCC(NC(=O)c4cccc(NC(C)=O)c4)C3)n2)cc1 (stereo not drawn) [GSK1379732]	41	33	0	13	24	0	8	87	7	16
COc1cc2ncnc(Nc3ccc(OCc4ccccc4Br)c(Cl)c3)c2cc1OC.Cl [GI261590]	18	3	7	0	9	0	10	0	0	99.9
COc1ccc(-c2oc3ncnc(N)c3c2-c2ccc(OC)cc2)cc1 [SB-589132]	70	52	2	0	4	0	15	0	18	0
Clc1cc(Nc2ncnc3cc[nH]c23)ccc1OCc1ccccn1	0	40	0	9	48	20	0	17	17	99.9
Nc1n[nH]c2nnc(-c3ccccc3)cc12 [SB-517389]	7	0	0	0	0	0	72	92.4	57	34
c1ccc(-c2ccc3c(-c4ccnc(Nc5ccc6c(c5)OCCO6)n4)cnn3n2)cc1 [GW818941]	26	0	0	20	15	0	8	16	0	14
Nc1nc(-c2ccc3c(N)n[nH]c3c2)cc(N2CCC[C@@H](C(=O)Nc3ccccc3)C2)n1.O=C(O)C(F)(F)F.O=C(O)C(F)(F)F [GSK2288359]	7	0	15	0	55	0	0	14	32	24
CCc1nc(-c2cccc(N(C)S(=O)(=O)c3ccccc3)c2)c(-c2ccnc(Nc3ccc(N4CCN(C(C)=O)CC4)nc3)n2)s1 [GSK1645895]	5	0	22	0	3	0	0	0	29	79
CN1c2ccc(-c3ccc(C(=O)NCCO)cc3)cc2-c2[nH]ncc2S1(=O)=O	0	29	7	0	24	29	47	49	31	0
COC(=O)c1cccc(NC(=O)NCCNc2ccnc(Nc3ccc(F)cc3)n2)c1 [GSK1379883]	17	31	8	0	0	0	0	14	5	3
C[C@H]1CC[C@@H](C(=O)Nc2ccccc2)CN1c1cc(-c2ccc3c(N)n[nH]c3c2)nc(N)n1 [GSK2283293]	5	25	11	0	97.9	64	17	0	7	30
Nc1nc(-c2cccnc2)c(-c2ccnc3ccccc23)s1 [GW684083]	43	60	0	0	32	0	20	0	9	0
COC(=O)c1c(-c2ccccc2)c2cc(Cl)ccc2c(=O)n1Cc1ccc(S(C)(=O)=O)cc1	5	0	0	0	0	3	17	10	44	6
Cl.c1ccc(Cn2ncc3cc(Nc4ncnc5ccccc45)ccc32)cc1 [GW273749]	0	12	61	0	79	0	16	8	16	100
